Results: PubChem BioAssay (Tox21)
Where “and” joins values, the source holds several entries; their conditions need not be identical. Identical values can stand only once. Inconclusive results are not listed. Calls of active or inactive are those of the source. Unless noted, the call rests on the fitted dose curve; in most records, active means well fitted curve in the direction sought with a large enough effect in the repeat runs; inconclusive means weak or mixed curves; inactive means no such curve, though single readings can be large; an effect the other way counts as inactive or inconclusive.

Tests used:
[1] = qHTS assay to identify small molecule agonists of the RXR signaling pathway - cell viability counter screen (AID 1159529); further: nearly all actives have a fitted effect of over 50% in size; further: potency means the concentration at half of the fitted maximal effect
How it was run: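 RXR-alpha-UAS-bla HEK 293T cells in medium with 2% charcoal-stripped FBS were pre-incubated 5 hr, then compound-treated 16 hr at 37 C. Viability was read by CellTiter-Glo luminescence in the same wells as the beta-lactamase assay, with tetraoctyl ammonium bromide as positive control.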

[2] = qHTS assay to identify small molecule antagonists of the retinoid acid receptor (RAR) signaling pathway - cell viability counter screen (AID 1159551); further: nearly all actives have a fitted effect of over 35% in size; further: potency means the concentration at half of the fitted maximal effect
How it was run: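 Measured by luminescent ATP detection, viability reflects C3RL4 cells treated 6 h at 37 C with test chemicals in the presence of 1 uM (final) retinol.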

[3] = qHTS assay to identify small molecule antagonists of the retinoic acid receptor (RAR) signaling pathway (AID 1159552; further: nearly all actives have a fitted effect of over 50% in size)
How it was run: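 Retinol signaling pathway inhibitors screened in C3RL4 RARE-luciferase reporter cells seeded overnight at 37 C, then compounds added with 1 uM (final) retinol as pathway substrate. After 6 hr at 37 C, luciferase luminescence read after 30 min at room temperature.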

[4] = qHTS assay to identify small molecule agonists of the retinoic acid receptor (RAR) signaling pathway (AID 1159553); further: potency means the concentration at half of the fitted maximal effect
How it was run: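 6 hr compound exposure (DMSO vehicle) of overnight-plated C3RL4 RARE-luc cells at 37 C; luminescence quantified after 30 min RT with luciferase reagent.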

[5] = molecular target: Luciferin 4-monooxygenase (Photinus pyralis) (UniProt P08659); assay: qHTS assay to identify small molecule inhibitors of firefly luciferase (AID 1224835); further: nearly all actives have a fitted effect of over 25% in size; further: potency means the concentration at half of the fitted maximal effect
How it was run: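 Quantitative HTS format; KM concentrations of both substrates. Purified P. pyralis FLuc activity quantified from luminescence images.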

[6] = qHTS assay to identify small molecule agonists of the constitutive androstane receptor (CAR) signaling pathway - cell viability counter screen (AID 1224836); further: series mostly up to about 92 µM; nearly all actives have a fitted effect of over 45% in size
How it was run: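 HepG2 cells stably carrying hCAR and a CYP2B6-2.2kb reporter; 15-concentration compounds plus PK11195 (final 0.75 uM), 23 hr at 37 C/5% CO2. Viability read by CellTiter-Fluor fluorescence.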

[7] = qHTS assay to identify small molecule antagonists of the constitutive androstane receptor (CAR) signaling pathway - cell viability counter screen (AID 1224837); further: series mostly up to about 92 µM; nearly all actives have a fitted effect of over 45% in size
How it was run: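 To flag cytotoxic false antagonists, HepG2 hCAR/CYP2B6-2.2kb cells were treated 23 hr with 15-concentration compound series and 50 nM CITCO at 37 C/5% CO2; CellTiter-Fluor fluorescence was the measured end point.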

[8] = molecular target: Nuclear receptor subfamily 1 group I member 3 (Homo sapiens) (UniProt Q14994); assay: qHTS assay to identify small molecule agonists of the constitutive androstane receptor (CAR) signaling pathway (AID 1224839); further: nearly all actives have a fitted effect of over 15% in size; further: potency means the concentration at half of the fitted maximal effect
How it was run: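 HepG2 cells stably co-transfected with hCAR and a CYP2B6-2.2kb luciferase reporter; compounds at 15 concentrations with 0.75 uM PK11195 present. After 24 hr at 37 C, luciferase read by ONE-Glo luminescence.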

[9] = qHTS assay to identify small molecule antagonists of the estrogen related receptor signaling pathway with the pleiotropic PPARgamma coactivator (PGC) from Tox21 10K library - cell viability counter screen (AID 1224840; active means well fitted cell-killing curve with a large enough effect in the repeat runs, not every such curve was filed as active; further: nearly all actives have a fitted effect of over 40% in size)
How it was run: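 Seeded PGC/ERR cells (2,000/well, 6 h, 37 C/5% CO2) get compound by pin tool; 17.5 h incubation at 37 C; CellTiter-Fluor added, 30 min, fluorescence measured.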

[10] = qHTS assay to identify small molecule antagonists of the estrogen related receptor signaling pathway with the pleiotropic PPARgamma coactivator (PGC) from Tox21 10K library (AID 1224841; call rule not given here; further: actives are mostly falling curves and most rising ones were filed inactive; nearly all actives have a fitted effect of over 50% in size; further: potency means the concentration at half of the fitted maximal effect)
How it was run: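 Test chemicals dissolved in DMSO were applied to pre-incubated (6 h) PGC/ERR cells at 2,000 cells/well for an 18 h, 37 C treatment; reporter luminescence was then read using One-Glo.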

[11] = qHTS assay to identify small molecule agonists of the estrogen related receptor signaling pathway with the pleiotropic PPARgamma coactivator (PGC) from Tox21 10K library (AID 1224842); further: nearly all actives have a fitted effect of over 15% in size; further: potency means the concentration at half of the fitted maximal effect
How it was run: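 PGC/ERR reporter cells (NTP line) were seeded 2,000 per well, rested 6 h at 37 C/5% CO2, then pin-dosed with compounds in DMSO for 18 h at 37 C; luciferase read by One-Glo luminescence after 30 min at room temperature.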

[12] = molecular target: Thyrotropin receptor (Homo sapiens) (UniProt P16473); assay: qHTS assay to identify small molecule agonists of the thyroid stimulating hormone receptor (TSHR) signaling pathway (AID 1224843; calls by dose curve; further: nearly all actives have a fitted effect of over 45% in size)
How it was run: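 Using 15 concentrations per compound in triplicate, cAMP production was monitored in TSHR-HEK293 cells after 30 min compound incubation at RT; HTRF reagents followed, with fluorescence intensity recorded after 1 h.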

[13] = qHTS assay to identify small molecule antagonists of the estrogen related receptor (ERR) signaling pathway from Tox21 library - cell viability counter screen (AID 1224834); further: nearly all actives have a fitted effect of over 30% in size; further: potency means the concentration at half of the fitted maximal effect
How it was run: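 Seeded ERR cells were rested 6 h at 37 C/5% CO2 before compounds, positive and negative controls or DMSO were added. Incubation continued for 17.5 h, and viability was then quantified by CellTiter-Fluor fluorescence.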

[14] = molecular target: Nuclear receptor subfamily 1 group I member 3 (Homo sapiens) (UniProt Q14994); assay: qHTS assay to identify small molecule antagonists of the constitutive androstane receptor (CAR) signaling pathway (AID 1224838);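 further: HepG2 cells stably expressing hCAR with CYP2B6 luciferase reporter stimulated by CITCO; nearly all actives have a fitted effect of over 40% in size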
How it was run: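 Human hepatoma HepG2 cells expressing hCAR and a CYP2B6 promoter (2.2 kb) luciferase construct; compound titration (15 points) with 50 nM CITCO final, 24 h at 37 C/5% CO2; luminescence via ONE-Glo after 30 min at room temperature.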

Measured: Potency

Nuclear receptor subfamily 1 group I member 3 (Homo sapiens), sequence (Q14994 whole entry, looked up): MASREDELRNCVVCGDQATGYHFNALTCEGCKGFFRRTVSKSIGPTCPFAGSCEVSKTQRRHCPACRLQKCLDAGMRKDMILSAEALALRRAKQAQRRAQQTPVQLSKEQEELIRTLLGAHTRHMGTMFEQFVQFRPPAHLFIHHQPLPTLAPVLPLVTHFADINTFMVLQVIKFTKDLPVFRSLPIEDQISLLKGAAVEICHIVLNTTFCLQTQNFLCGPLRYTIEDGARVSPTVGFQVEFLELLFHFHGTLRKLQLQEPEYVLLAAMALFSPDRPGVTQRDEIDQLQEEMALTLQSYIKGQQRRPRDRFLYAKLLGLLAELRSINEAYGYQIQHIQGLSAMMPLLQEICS
Luciferin 4-monooxygenase (Photinus pyralis), sequence (P08659 whole entry, looked up): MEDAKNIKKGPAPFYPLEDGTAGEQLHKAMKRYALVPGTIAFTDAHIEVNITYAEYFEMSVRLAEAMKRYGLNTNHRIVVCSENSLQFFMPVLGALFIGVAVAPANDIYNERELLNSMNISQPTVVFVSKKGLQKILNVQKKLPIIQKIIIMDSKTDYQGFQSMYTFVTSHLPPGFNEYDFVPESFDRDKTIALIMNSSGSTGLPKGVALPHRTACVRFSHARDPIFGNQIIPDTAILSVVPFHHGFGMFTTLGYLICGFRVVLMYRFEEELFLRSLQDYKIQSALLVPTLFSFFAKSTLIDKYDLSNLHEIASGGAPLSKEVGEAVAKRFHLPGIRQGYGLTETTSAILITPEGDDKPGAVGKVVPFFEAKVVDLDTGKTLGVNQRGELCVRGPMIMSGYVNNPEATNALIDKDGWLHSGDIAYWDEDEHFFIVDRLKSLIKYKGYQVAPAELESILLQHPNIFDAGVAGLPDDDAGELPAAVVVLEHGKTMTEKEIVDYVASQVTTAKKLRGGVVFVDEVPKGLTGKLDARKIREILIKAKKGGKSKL
Thyrotropin receptor (Homo sapiens), sequence (P16473 whole entry, looked up): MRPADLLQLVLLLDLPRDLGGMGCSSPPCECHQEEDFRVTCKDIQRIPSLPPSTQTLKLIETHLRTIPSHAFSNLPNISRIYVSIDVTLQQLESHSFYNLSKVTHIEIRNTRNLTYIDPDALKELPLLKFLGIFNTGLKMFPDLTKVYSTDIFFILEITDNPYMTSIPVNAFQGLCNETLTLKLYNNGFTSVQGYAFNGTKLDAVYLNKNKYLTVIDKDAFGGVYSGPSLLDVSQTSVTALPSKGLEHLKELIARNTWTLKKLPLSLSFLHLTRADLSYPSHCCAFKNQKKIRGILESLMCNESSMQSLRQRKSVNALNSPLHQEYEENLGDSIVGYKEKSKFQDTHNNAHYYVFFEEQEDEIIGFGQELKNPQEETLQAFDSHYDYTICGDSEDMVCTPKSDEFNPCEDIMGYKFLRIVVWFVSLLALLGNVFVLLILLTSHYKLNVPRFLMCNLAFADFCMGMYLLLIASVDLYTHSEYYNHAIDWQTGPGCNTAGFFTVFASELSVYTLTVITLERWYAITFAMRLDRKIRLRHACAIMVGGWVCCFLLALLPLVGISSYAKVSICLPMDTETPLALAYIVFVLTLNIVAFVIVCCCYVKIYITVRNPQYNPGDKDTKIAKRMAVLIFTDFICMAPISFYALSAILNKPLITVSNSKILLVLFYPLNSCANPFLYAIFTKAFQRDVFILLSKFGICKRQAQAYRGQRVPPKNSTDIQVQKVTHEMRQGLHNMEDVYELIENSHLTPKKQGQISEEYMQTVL

CCCCCCc1ccc(O)cc1O
inactive: [2] | [3] | [4] | [5] | [6] | [7] | [8] | [9] | [10] | [11] | [12]
active: [1] 49.1 µM and 54.9 µM

C=C(C)C(=O)OCC(C)O (configuration not stated)
inactive: [1] | [2] | [3] | [4] | [13] | [5] | [6] | [7] | [8] | [9] | [12]

O=C(Nc1ncc([N+](=O)[O-])s1)c1cccs1
active: [1] 6.01 µM | [2] 23.7 µM | [4] 1.06 µM | [13] 13.3 µM | [5] 3.09 µM | [8] 1.33 µM | [11] 0.841 µM
inactive: [3] | [9] | [10] | [12]

CC(=O)C(=O)O
inactive: [1] | [2] | [3] | [4] | [13] | [5] | [6] | [7] | [8] | [9] | [12]

COc1ccc(C(Cl)=C(c2ccc(OC)cc2)c2ccc(OC)cc2)cc1
active: [10] 27.2 µM and 30.6 µM and 23.7 µM
inactive: [1] | [2] | [3] | [4] | [13] | [5] | [6] | [7] | [8] | [9] | [11]

Cc1c(C(=O)O)c(O)cc2c1C(=O)c1c(O)c([C@@H]3O[C@H](CO)[C@@H](O)[C@H](O)[C@H]3O)c(O)c(O)c1C2=O
inactive: [1] | [3] | [4] | [9]
active: [2] 33.5 µM and 48.6 µM | [13] 33.5 µM and 27.3 µM | [5] 34.7 µM and 35.6 µM and 17.4 µM

CN(C)C(=O)Nc1ccc(Cl)c(Cl)c1
inactive: [1] | [2] | [3] | [4] | [13] | [5] | [6] | [7] | [14] | [9] | [10] | [11] | [12]

CCCCCCCC(=O)OCC(COC(=O)CCCCCCC)OC(=O)CCCCCCC
inactive: [1] | [2] | [3] | [4] | [13] | [5] | [6] | [7] | [9] | [12]
